# Measured values as given in PubChem BioAssay (NCI).
# The panel holds about 83,000 compounds, 20% with a hit somewhere; the sample as a whole holds those more often.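 Treatment: one concentration, 48 hours, 96-well format. Scoring: percent growth, with anything below 10 considered active.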 Unmarked numbers belong to inactive results. The source made the active and inactive calls.
# Test system: MDA-MB-468 breast
# Assay: NCI-60 one-dose screen, 48 h (100 = growth as untreated, 0 = no growth, -100 = all killed)
# Conditions: 10 µM unless noted
row,Compound,growth
1,CNC(=O)c1cc(Oc2ccc3c(c2)sc2nc(-c4ccc(N(C)C)cc4)cn23)ccn1,36.5%
2,Cn1cnc([N+](=O)[O-])c1Sc1ncn[nH]1,73.5%
3,O=C1/C(=C/c2ccccc2F)CNC/C1=C\c1ccccc1F,-59.7% (active)
4,CC(=NNc1ncnc2ccccc12)c1ccc(S(C)(=O)=O)cc1,103%
5,O=C(CN1CCNCC1)N1CCOCC1,117%
6,COc1cccc(C(=O)NC(c2ccc(C)cc2)c2cc(Cl)c3cccnc3c2O)c1 (stereo unspecified),-8.72% (active)
7,COc1cc2cc(Oc3ccc(NC(=O)Nc4ccc(F)c(C(F)(F)F)c4)cc3)c(C)nc2cc1OCCN1CCOCC1,-15.6% (active)
8,Cc1nc([P+](c2ccccc2)(c2ccccc2)c2ccccc2)c(Sc2sc(-c3ccccc3)nc2[P+](c2ccccc2)(c2ccccc2)c2ccccc2)o1,-31.6% (active)
9,CC1=NN(C(=O)c2nn(-c3ccc(Cl)cc3)cc2O)C(=O)C1,54.6%
10,O=C(OC1CCCC1)c1ccccc1Cl,132%
11,C#CCN(Cc1ccc2nc(N)[nH]c(=O)c2c1)c1ccc(C(=O)NC(CCC(=O)O)C(=O)O)cc1 (stereo unspecified),37.7%
12,c1ccc(-c2cc3cc4ccccc4cn3c2)cc1,79.8%
13,CC1(c2ccccc2)OC1C(=O)O (stereo unspecified),99.2%
14,Oc1ccc(O)cc1,96.7%
15,Cc1cccc2c1C[C@@]1(C2=O)C(c2ccc(C(C)(C)C)cc2)=NOS1=O (stereo partly specified),88.2%
16,N#CCc1cccc2ccccc12,112%
